Screening data deposited in PubChem BioAssay by National Center for Advancing Translational Sciences (NCATS).
Abeta yeast res = A-beta toxicity reversal in yeast. yeast expressing A-beta42, growth rescue, OD600, 48 h; response scale: 0% DMSO, 100% iron-clioquinol control. Potency, µM (doses to about 46.1 µM), actives largely listed as activators. 410,000 tested, 0.063% active. AID 1347071; also: nearly all actives have a fitted effect of over 55% in size
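Growth rescue measured by 600 nm absorbance after 48 h yeast culture at 30 C with compound. Values normalized between DMSO and an equimolar ferric chloride plus clioquinol control.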
aSyn rescue = rescues yeast growth from alpha-synuclein toxicity | Yeast expressing alpha-synuclein, growth rescue, BacTiter-Glo, 24 h | Potency, µM (highest dose often 46.1 µM), without a hit: top-dose growth rescue (activation), usual class: activators | 370,000 tested, 0.14% active | AID 652106; also: % of control where 0% means no effect; nearly all actives have a fitted effect of over 65% in size
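Screening used galactose-induced yeast with toxic alpha-synuclein levels, exposed to compound for 24 hr at 30 deg C. Cell growth, read with BacTiter-Glo luminescence, gave the measured signal.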
TDP-43 yeast inh = rescues yeast growth from TDP-43 toxicity. TDP-43 expressing yeast growth rescue, BacTiter-Glo, 24 h. 410,000 tested, 1.8% active. Potency, µM (highest dose often 46.1 µM), for the others: at the top dose growth rescue (activation), most hits filed as activators. AID 652104; also: % of control where 0% means no effect; nearly all actives have a fitted effect of over 50% in size
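Luminescence from BacTiter-Glo reports growth of TDP-43-expressing yeast after 24 hr at 30 deg C with compound. Cells were raffinose-pregrown to mid-log, then seeded in galactose medium at OD600=0.02.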
FUS suppressor = FUS proteinopathy suppression in yeast; S. cerevisiae FUS-expressing, growth rescue, OD600, 24 h; Potency, µM (highest dose often 76.6 µM), most hits filed as activators; 390,000 tested, 0.24% active; AID 1347120;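 also: plate controls were DMSO vehicle for no effect and reference control for full effect; nearly all actives have a fitted effect of over 55% in size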
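Yeast expressing FUS under galactose induction, OD 0.005 in 2% galactose medium; compounds in a dilution series, 24 h at 30C. Growth rescue by absorbance at 600 nm; CP55940 positive control, DMSO negative.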
* = called active by the depositor; i = inactive; ? = inconclusive; . = no result shown; [ ] = dose if it differs, or a comment. Hits are enriched below; roughly 2.1% of the tested compounds scored in any of these assays. Calls follow the shape of the dose curve; as a rule, active = well fitted curve in the direction sought with a large enough effect; inconclusive = small, poorly fitted or top-dose-only effect, or another doubt; inactive = no such curve, though single readings can be large; an effect the other way counts as inactive or inconclusive. Potency is read from the fitted curve at half-maximal effect.

SMILES	Abeta yeast res	aSyn rescue	TDP-43 yeast inh	FUS suppressor
O=C(Cc1ccccc1)N(Cc1cccnc1)c1nc2c(Cl)cccc2s1	i	.	20µM*	i
c1nc(NCC2CCCCO2)c2cc(-c3ccc4c(c3)OCO4)ccc2n1 (stereo unspecified)	.	.	.	i
O=C(NCc1ccc(Cl)cc1)C1CCCN(c2ncccn2)C1 (stereo unspecified)	.	.	.	i
COC(=O)[C@]1(CC(C)C)N[C@H](c2ccc(-c3ccc(F)cc3)c(OC)c2)[C@@H]2C(=O)N(C)C(=O)[C@@H]21	i	-7%	30%	28µM*
N#Cc1c(-c2ccccc2)cc(C2CC2)nc1N	i	0%	13µM*	i
c1ccc(NC2=NCCN2CCCC2CCCCC2)cc1	i	16µM*	0%	i
NC(=O)Cc1nc(-c2ccc(F)cc2)cs1	i	1%	13%	i
O=C(N/N=C/c1c[nH]c2ccc(Br)cc12)c1ccn(Cc2ccc(Cl)cc2Cl)n1	i	2%	20%	28µM*
Cc1ccc(SCCN2CCC(NC(=O)OCc3ccccc3)CCC2=O)cc1 (stereo unspecified)	i	0%	13%	?
Cc1cc(-c2ccc(S(=O)(=O)Nc3ccccc3C)cc2)on1	i	.	23%	i
Cc1cccc(-n2nnc(C(=O)NCc3ccccc3)c2N)c1	i	-9%	25%	i
COc1ccc(C=O)cc1COc1ccc2c(c1)OCO2	i	5%	14µM*	i
CCOc1ccc2nc(N(Cc3cccnc3)C(=O)c3cccs3)sc2c1	i	.	14µM*	i
COc1ccc(NC(=O)C(C2CC2)n2c(=O)c(-c3ccccc3)nc3ccccc32)cc1 (stereo unspecified)	i	12%	20µM*	i
Cc1cc2nc(C3CCCCC3)c(Cc3ccsc3)n2c(C)c1Br	i	3.5µM*	20%	i
C[C@H]1[C@H](NC(=O)c2ccc(Cl)c(Cl)c2)CC[C@@]23CCCN2C(=O)CCC[C@@H]13	.	.	.	i
Cc1ccc(CSC2=Nc3ccccc3C3=NC(CCC(=O)NCCc4ccccc4)C(=O)N23)cc1 (stereo unspecified)	i	.	32µM*	i
Cc1cccc(C(=O)Nc2nc3ncccn3c2-c2ccc(F)cc2)c1	.	.	.	i
Cc1ccc(-c2nc3cnccn3c2Nc2ccc(C(C)C)cc2)o1	.	3%	.	.
Nc1ccc(-c2nc3ncccc3o2)cc1	?	16µM*	13%	i
Cc1ccc(C2CC(c3cccs3)=NN2C(=O)CCl)cc1 (stereo unspecified)	i	1%	13µM*	i
Cc1c(C(=O)N2CCN(c3ccccc3)CC2)oc2c(Cl)cccc12	i	2%	?	i
Cc1ccc(C(=O)NC2CCCc3ccccc32)cc1[N+](=O)[O-] (stereo unspecified)	i	7%	10µM*	i
COc1nccnc1NS(=O)(=O)c1ccc(NC(=O)c2ccc(F)cc2)cc1	i	4%	0%	i
c1ccc(-c2nn3c(C4CCCCC4)nnc3s2)nc1	i	1%	-9%	i
SMILES	Abeta yeast res	aSyn rescue	TDP-43 yeast inh	FUS suppressor
CCNC(=O)c1cc2c(c(-c3cccc(-c4ccccc4F)c3)n1)[C@@H](CCO)N(C(=O)CC1CC1)C2	i	15%	?	18µM*
Cc1cc(NC(=O)c2ccccc2O)nc(C)n1	i	-12%	19%	i
CCc1ccc(-c2nc3ccc(Br)cc3c(C(=O)O)c2C)s1	i	-36%	35µM*	i
CCOc1ccc(C(=O)Nc2cc(-c3nc4ccccc4[nH]3)ccc2Cl)cc1[N+](=O)[O-]	i	-14%	4µM*	.
COc1ccc(C(=O)Nc2ccc3nc(SCC(=O)N(C)c4ccccc4)sc3c2)cc1	i	.	22µM*	?
COc1ccc(CNC2CCCc3ccccc32)c(OC)c1 (stereo unspecified)	i	-1%	-8%	i
c1ccc(-n2nnnc2-c2cccc3ccccc23)cc1	i	5%	14µM*	.
COc1cccc(NC(=O)CN(C)CC(=O)Nc2ccc(Cl)cc2[N+](=O)[O-])c1	i	7%	18µM*	i
CCC(=O)NNC(=S)NC(=O)c1ccc(C)cc1	?	?	20µM*	i
COC1=CC(=O)OC12CCCCC2	i	1%	16%	i
COc1cc(F)c(C2=CC(=O)C[C@H](c3ccc4c(c3)OCO4)C2)cc1F	i	-2%	13µM*	i
CNc1ccc(-c2nc(-c3ccncc3)no2)cc1[N+](=O)[O-]	i	.	-3%	i
CC1CC(C)CN(C(=O)c2ccc3c(c2NCCO)C(=O)c2ccccc2C3=O)C1 (stereo unspecified)	i	-1%	18µM*	i
COc1ccc(-n2c(-c3cnccn3)n[nH]c2=S)cc1	i	3.5µM*	-19%	i
O=C1CC(c2ccccc2)Oc2ccccc21 (stereo unspecified)	i	-1%	14µM*	i
COc1ccc2nc(N3CCC(C)CC3)c(C#N)cc2c1	i	-1%	35µM*	i
c1ccc(-c2cc(-c3nc4ccccc4[nH]3)c3ccccc3n2)cc1	i	-1%	16µM*	i
CCNC(=S)NN=C1c2ccccc2-c2ccccc21	i	-5%	13µM*	i
O=C(Nc1ccccn1)C1CCN(S(=O)(=O)c2ccc3ccccc3c2)CC1	i	8%	11µM*	i
COc1ccc([C@H]2CC(=O)C=C(c3cccc(Br)c3)C2)cc1OC	i	15%	35µM*	?
Cc1cc(C(=O)CSc2cccc[n+]2[O-])c(C)n1-c1ccc(OC(F)F)cc1	i	-7%	14µM*	i
CCc1ccc2oc(-c3cc(NC(=O)COc4ccc(C)cc4)ccc3O)nc2c1	.	-6%	.	.
COc1ccc(C/C(N)=N/OC(=O)Cc2ccccc2)cc1	i	-2%	16µM*	i
C/C(=N\NC(=O)c1cc2ccccc2cc1O)c1ccccn1	?	10µM*	-26%	i
Cc1ccccc1NC(=O)OC1CCC12CCC(c1ccccc1)CC2 (stereo unspecified)	.	.	.	i
CCCn1c(SCC(=O)c2ccc3c(c2)NC(=O)CO3)nc2ccccc21	i	-1%	14µM*	i
COC(=O)N1C(=O)[C@@](Cc2ccccc2)(c2ccccc2)N1C(=O)OC	i	2%	?	i
COCc1cc(C)nc2oc(C(=O)c3ccccc3)c(N)c12	i	25%	13µM*	i
O=C(c1cc2ccc3cccnc3c2[nH]1)N1CCN(c2ccc(Cl)cc2)CC1	i	.	-6%	i
Cc1cc(C(=O)Nc2c(F)cc(F)cc2Br)cs1	i	14%	13µM*	i
